Source: PubChem BioAssay AID602438 (Sanford-Burnham Center for Chemical Genomics, 2012)
Among all 360,000 compounds or so, about 3,100 (0.86%) were called active.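 Rule for the calls: active = inhibition or corrected inhibition above about 18%, plus a signal ratio from 0.5 to 1.5 (limit read from the data, passing the limit was not always enough); inactive = the rest.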 Many of the other results were omitted from the sample, so actives are more common in it than they were.

Biological target: Neuropilin-1 (Homo sapiens) (UniProt O14786)
Sequence (O14786 whole entry, looked up): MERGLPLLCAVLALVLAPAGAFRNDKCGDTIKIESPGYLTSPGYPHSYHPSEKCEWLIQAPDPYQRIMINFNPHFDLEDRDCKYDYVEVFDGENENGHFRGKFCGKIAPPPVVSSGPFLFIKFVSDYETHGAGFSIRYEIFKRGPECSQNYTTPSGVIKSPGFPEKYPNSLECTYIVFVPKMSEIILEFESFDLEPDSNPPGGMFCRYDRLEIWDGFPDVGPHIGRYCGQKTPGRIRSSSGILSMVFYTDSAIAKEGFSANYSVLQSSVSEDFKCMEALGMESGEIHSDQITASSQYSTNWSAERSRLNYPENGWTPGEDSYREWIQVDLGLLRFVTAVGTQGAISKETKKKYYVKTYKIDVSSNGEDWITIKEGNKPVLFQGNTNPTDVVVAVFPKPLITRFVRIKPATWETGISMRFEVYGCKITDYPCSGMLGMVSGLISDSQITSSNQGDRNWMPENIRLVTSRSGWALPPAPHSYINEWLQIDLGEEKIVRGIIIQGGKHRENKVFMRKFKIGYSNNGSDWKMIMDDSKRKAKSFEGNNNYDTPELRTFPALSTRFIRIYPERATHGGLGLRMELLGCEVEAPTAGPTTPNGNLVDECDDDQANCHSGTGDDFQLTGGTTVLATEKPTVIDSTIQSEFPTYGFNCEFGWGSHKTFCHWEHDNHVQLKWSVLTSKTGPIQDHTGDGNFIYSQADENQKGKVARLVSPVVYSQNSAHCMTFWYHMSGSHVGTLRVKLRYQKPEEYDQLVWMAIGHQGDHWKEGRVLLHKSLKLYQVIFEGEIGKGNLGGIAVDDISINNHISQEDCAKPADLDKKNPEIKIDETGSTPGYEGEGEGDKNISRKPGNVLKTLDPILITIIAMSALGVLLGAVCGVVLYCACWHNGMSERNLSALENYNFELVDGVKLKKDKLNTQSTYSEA
Assay: NRP-1/CendR peptide interaction modulators – biochemical, fluorescence polarization, uHTS, primary screen (AID 602438)
Details: FAM-RPARPAR peptide binding to NRP-1, fluorescence polarization; at 25 µM; active compounds read high

SMILES	inhibition
COc1ccccc1NC(=O)CCCc1c[nH]c2ccccc12	65.3% (active)
CCc1c(N=O)c(-c2ccccc2)n(O)[n+]1[O-]	5.4% (inactive)
CNC(=O)N1c2ccccc2C=Cc2ccccc21	2.6% (inactive)
C/C=C/C(=O)Nc1ccc(N2CCN(c3ccc(C(F)(F)F)cn3)CC2)nc1	6.8% (inactive)
Cc1cc(NS(=O)(=O)c2ccc(NC(=O)C(C)Oc3cccc(C)c3C)cc2)nc(C)n1 (stereo unspecified)	-7.8% (inactive)
O=C(O)c1ccccc1N=N/C(=N/Nc1cc(S(=O)(=O)O)ccc1O)c1ccccc1	41.5% (active)
Cc1ccc(C2NC(=S)NC3=C2N2CCC3CC2)cc1 (stereo unspecified)	11.9% (inactive)
COc1c(O)ccc2c1CN1CCc3cc4c(cc3C1C2)OCO4 (stereo unspecified)	30% (active)
COC(=O)c1c(NC(=O)COC(=O)[C@@H](NS(=O)(=O)c2ccccc2)C(C)C)sc2c1CCC2	-8.2% (inactive)
CCOc1cc(CNCCN(C)C)c(Cl)cc1OCC(=O)NCCc1ccccc1	-1.5% (inactive)
Cc1ccc(S(=O)(=O)N(C)c2ccc(OCC(=O)OCc3ccc(C#N)cc3)cc2)cc1	-6.5% (inactive)
CC(C)(C)C(=O)c1cnc(Nc2ccccc2)s1	37.4% (active)
CCOC(=O)c1cc(NC(=O)c2ccc(Cl)cc2)c(=O)oc1-c1ccccc1	24.4% (active)
Cc1noc(C)c1CSCC(=O)Nc1ccc(Br)cc1Cl	12.2% (inactive)
Cc1cccc(NC(=O)C2CCN(C(=O)NC3CCCCC3)CC2)c1	-7.7% (inactive)
COc1cccc(CNC(=O)CN(C)S(=O)(=O)c2ccc3c(c2)c(=O)n(C)c(=O)n3C)c1	-1.6% (inactive)
NS(=O)(=O)c1ccc(CCNC(=O)c2nc(CS(=O)(=O)c3ccc(Cl)cc3)no2)cc1	-1.3% (inactive)
COCC1CCN(C(=O)CCc2nnc(C3(c4ccc(Cl)cc4)CCC3)o2)C1 (stereo unspecified)	11.4% (inactive)
COc1ccccc1CNC(=O)C1Cc2ccccc2C(=O)O1 (stereo unspecified)	-8.4% (inactive)
CCOC(=O)N1CCN(Cc2nc3c(c(=O)n(C)c(=O)n3C)n2Cc2ccccc2)CC1	-7.4% (inactive)
CCOC(=O)C1(O)CC(C)=NN1C(=O)c1cccc(Br)c1 (stereo unspecified)	26.7% (active)
C=CCOc1cccc(CNn2cn[nH]c2=S)c1	-0.4% (inactive)
COc1ccc(C2CC(c3cccs3)=NN2C(=O)COC(=O)c2cc3ccccc3cc2O)cc1OC (stereo unspecified)	6.7% (inactive)

SMILES	inhibition
CC1(C)C/C(=C(/C#N)C(N)=O)CCO1	51% (active)
O=C(C1CCCO1)N(c1ccc(F)cc1)C1C=CS(=O)(=O)C1 (stereo unspecified)	-10.6% (inactive)
COc1ccccc1N1CCN(C(=O)c2cc(=O)c3cc(C)cc(C)c3o2)CC1	14.6% (inactive)
COC(=O)c1c(C)[nH]c(C(=O)/C=C/c2ccc(Cl)cc2)c1C	41% (active)
CC1(C(=O)Nc2ccc3c(c2)OCCO3)CN(S(C)(=O)=O)CC(=O)N1Cc1cccc(F)c1 (stereo unspecified)	-4.8% (inactive)
COC(=O)Cc1nc2c(N)nc(N)nc2[nH]c1=O	26.3% (active)
COc1ccccc1NC(=S)N1CCC(NC(=O)C23CC4CC(CC(C4)C2)C3)CC1	-1.5% (inactive)
COc1ccc(NC(=O)c2ccccc2CC[N+](=O)[O-])cc1	5.3% (inactive)
COc1ccccc1C1C(C(N)=O)=C(C)Nc2nc(CCCO)nn21 (stereo unspecified)	3.8% (inactive)
CC(C)(C)NC(=O)C(=O)NCc1ccncc1	-1.7% (inactive)
COc1cccc(NC(=O)C2(C)CCN2C(=O)CCC2CCCC2)c1 (stereo unspecified)	-6.9% (inactive)
O=C(NC(=O)c1ccccc1N1CCCCC1)Nc1ccc(Br)cc1	5.9% (inactive)
CCc1nc(SCC(=O)Nc2ccccc2OC)n[nH]1	4.2% (inactive)
Cc1ccc(O)c(NC(=O)c2cc(-c3ccco3)on2)c1	-12.1% (inactive)
COCC(=O)Nc1cc(C(=O)OC)cc(C(=O)OC)c1	5.2% (inactive)
CCN1C(=S)N[C@@H](CCc2ccccc2)[C@H](C(=O)OC)[C@H]1C	10.2% (inactive)
COc1ncnc2c1ncn2CCCNCCN1CCOCC1	1% (inactive)
CCOC(=O)CSc1nc(N2CCOCC2)c2c(c1C#N)CC(C(C)C)OC2 (stereo unspecified)	-2% (inactive)
CCCn1nc2cc(C(=O)NCc3ccccc3)ccc2c1OCC	27% (active)
COc1cccc(/C=N/NC(=O)C(=O)N2CCCC2)c1	-7.9% (inactive)
O=C(/C=N/O)Nc1ccccc1	3.7% (inactive)
CNc1nc(=O)n(C2CCCO2)cc1C (stereo unspecified)	-12.3% (inactive)
COc1cc(OC)c2c(-c3cccc(-c4cccc(N)c4)c3)cc(=O)oc2c1	-8.2% (inactive)

SMILES	inhibition
CCC(C(=O)NC1CCCC1)N(C(=O)c1snc(C(N)=O)c1N)c1ccc2c(c1)OCCO2 (stereo unspecified)	5.9% (inactive)
O=C(CSCc1c(F)cccc1Cl)NCC1CCCO1 (stereo unspecified)	-9.5% (inactive)
O=[N+]([O-])/C=C/c1ccc2c(ccn2Cc2ccccc2)c1	-5.7% (inactive)
COc1ccc(Cl)cc1NC(=O)C(C)N1CCc2ccccc21 (stereo unspecified)	23.1% (active)
Cc1cc(CNC(=O)C2CCC(=O)N(CCc3ccc(Cl)cc3)C2)no1 (stereo unspecified)	28.7% (active)
CCCCCCNC(=O)O[C@]12C[C@@H](C(=O)OC)[C@@H](C(=O)OC)C[C@@]1(O)CN(S(=O)(=O)c1ccc(C)cc1)C2	-8.7% (inactive)
COCCNC(=O)C1C(=O)Nc2ccccc2C(=O)N1c1ccc2c(c1)OCCO2 (stereo unspecified)	-11.4% (inactive)
Cc1ccc(C)c(NC(=O)C(c2ccccc2)N2CCN(CC(=O)NC3CC3)CC2)c1 (stereo unspecified)	-1.3% (inactive)
Cc1nn2cc(-c3ccc(Cl)cc3)cnc2c1Br	4% (inactive)
CC1(C)NC(=O)N(CC(=O)N2CCN(S(=O)(=O)c3ccccc3F)CC2)C1=O	-17.9% (inactive)
N#CCCN(CCC#N)c1nnc(-c2ccccc2)s1	0.8% (inactive)
CCCc1nnc(NC(=O)CCC(=O)NC2CC2)s1	-3.9% (inactive)
O=C(Oc1ccc([N+](=O)[O-])cc1)c1ccc2ccccc2n1	6.3% (inactive)
C[C@H]1CC[C@]2(O[C@@H](CCO)C[C@@H](O)[C@@H]2O)O1	13.5% (inactive)
CC1CCCC(N2CCN(C(=O)c3ccc(F)cc3)CC2)C1 (stereo unspecified)	1.1% (inactive)
CCN(CC(=O)Nc1cc(Cl)ccc1C)C(=O)Cn1c(=O)cnc2ccccc21	9% (inactive)
COC(=O)c1cccc(N(C(=O)CNC(=O)c2cccs2)C(C(=O)NCC2CCCO2)c2ccc(OC)c(OC)c2)c1 (stereo unspecified)	6.4% (inactive)
CCOC(=O)N1CCN(C(=O)c2nn(-c3ccc(C)cc3)c(=O)c3c2c2ccccc2n3C)CC1	17.7% (active)
O=C(/C=C/Nc1ccccc1)c1cnc(-c2ccccc2)s1	5.7% (inactive)
Cc1ccc(C)c(N(CC(=O)NCc2ccco2)C(=O)CCC(=O)Nc2ccccn2)c1	-4.5% (inactive)
CN(C)c1ccc(Nc2c3c4c(cccc4n(C)c2=O)C(=O)c2ccccc2-3)cc1	28.9% (active)
CC(=O)N1c2ccc(S(=O)(=O)N3CCC(C(=O)NCc4ccc(F)cc4)CC3)cc2CC1C (stereo unspecified)	-3.5% (inactive)
O=C(c1cccc(F)c1)N1CCN(c2ccc([N+](=O)[O-])c3cccnc23)CC1	-12.9% (inactive)

SMILES	inhibition
Cc1ccc(-c2nc(CS(=O)CC(=O)N3CCN(c4ncccn4)CC3)c(C)o2)cc1 (stereo unspecified)	-11.2% (inactive)
CC1O[C@@H](OC2C(O)C(C)O[C@H](OC(=O)[C@]34CCC(C)(C)C[C@H]3C3=CCC5[C@@]6(C)CC(O)C(O[C@@H]7OC(CO)C(O)[C@@H](O)[C@@H]7O)[C@@](C)(C(=O)O)C6CC[C@@]5(C)[C@]3(CO)CC4)C2O[C@H]2OC(C)[C@@H](O[C@@H]3OCC(O[C@@H]4OC(CO)C(O)[C@H](O)C4O)[C@@H](O)[C@@H]3O)[C@H](O)C2O)C(O)C(O)C1O (stereo partly specified)	36.2% (active)
O=C(Cc1ccccc1Cl)N1CCOCC1	45.9% (active)
O=C(O)c1ccccc1OCc1ccccc1Cl	5.3% (inactive)
COC(=O)C1(C(=O)OC)C[C@H](c2ccccc2)N(Cc2ccccc2OC)[C@@H]1c1ccccc1	18.8% (inactive)
Nc1nc(SCc2ccc([N+](=O)[O-])cc2)c2ncn(C3OC(CO)C(O)C3O)c2n1 (stereo unspecified)	-20.4% (inactive)
Cc1ccc(OCC(=O)N2CCN(C(=O)c3cccnc3)CC2)cc1	6.1% (inactive)
COc1ccccc1NC(=O)COC(=O)CNC(=O)C1CCCCC1	9.6% (inactive)
O=C(N[C@H]1CC[C@H](CC(=O)N2CCCCC2)O[C@@H]1CO)c1cccc(F)c1	-5% (inactive)
COCn1c(C(O)c2ccccc2)cc2ccccc21 (stereo unspecified)	8.1% (inactive)
Cc1cc(C)cc(N(CCC#N)C(=O)CN2C(=O)NC3(CCCC3)C2=O)c1	-5.9% (inactive)
CCOC(=O)C1=C(c2ccccc2)NC(=O)NC1c1cc(OC)c(OC)cc1OC (stereo unspecified)	-1.4% (inactive)
CCN1C(=O)N[C@@H](c2ccccc2)[C@H](C(C)=O)[C@H]1C	7.8% (inactive)
Cc1cccc(N(C(=O)c2ccc(CN3CCOCC3)o2)C(C(=O)NC2CCCCC2)c2ccc(F)cc2)c1 (stereo unspecified)	-7.1% (inactive)
C[n+]1ccc(C(=O)NCc2ccccc2)cc1	8.4% (inactive)
CCN(CC)C(=O)c1nc[nH]c1C(=O)N(C)Cc1ccccc1	29.2% (active)
Cc1ccc(OCc2nnc(NC(=O)OCC(C)C)s2)cc1	19.5% (active)
Cc1ccc([C@@H]2CC=C(C(=O)O)[C@H](c3cccc(Cl)c3)N2S(=O)(=O)c2ccc(C)cc2)cc1	-10.9% (inactive)
O=C(CCNC(=O)c1ccccc1Cl)NN=Cc1ccco1	10.2% (inactive)
O=C(CSc1nnc(-c2cnccn2)n1Cc1ccco1)c1ccc(Cl)c(Cl)c1	3.3% (inactive)
CCOC(=O)[C@@H]1[C@H]2COc3cc(OC)ccc3[C@@H]2N2C(=O)N(c3cccc(C)c3)C(=O)[C@@]12C	4.4% (inactive)
CN(C(=O)C1CCN(c2ncnc3c2nc2n3CCCCC2)CC1)C1CCCCC1	18.4% (active)
